Assay [1] deals with Thyrotropin-releasing hormone receptor (Homo sapiens) (UniProt P34981). Kind of assay: qHTS assay to identify small molecule agonists of the thyrotropin-releasing hormone receptor (TRHR) signaling pathway (AID 1346891; calls by dose curve; note: series mostly up to about 58 µM). A digest of the protocol:
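Intracellular calcium rise, read as fluorescence every second for 3 min, served as the agonist signal in dye-loaded HEK293 cells expressing TRHR; each compound ran at 15 concentrations in triplicate.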
On the technique in general: qHTS replaces the single test concentration by a dilution series.

The nature of assay [2]: Human pregnane X receptor (PXR) small molecule agonists, qHTS cell viability counter screen (AID 1346977). Note: nearly all actives have a fitted effect of over 50% in size. In short, it runs like this: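 PXR-Luc HepG2, 2,000 cells/well, 5% charcoal-stripped FBS; 5hr settle; cpd 24hr, 37C/5% CO2; CellTiter-Fluor at 23hr, read 1hr later (fluorescence).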
Assay [3] in a line: Caspase-3/7 induction in HepG2 cells by small molecules, qHTS assay (AID 1346978). Note: nearly all actives have a fitted effect of over 15% in size. A digest of the protocol: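 Caspase-3/7 induction was measured by Caspase-Glo 3/7 luminescence (30 min, room temperature) after a 17 hr compound exposure of wild-type HepG2 cells seeded at 2,000 per well and pre-incubated 5 hr.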
Assay [4] is described as follows: Caspase-3/7 induction in CHO-K1 cells by small molecules, qHTS cell viability counter screen (AID 1346979). Note: nearly all actives have a fitted effect of over 35% in size. Note: potency is the fitted concentration of half-maximal effect. A digest of the protocol: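 Cells (CHO-K1, wild type) are plated at 1,500 per well and incubated 5hr. Test compounds in DMSO are then pinned in, followed by 16hr at 37C and 5% CO2. Viability is read by CellTiter-Fluor fluorescence after 1hr.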
Assay [5] is described as follows: Caspase-3/7 induction in CHO-K1 cells by small molecules, qHTS assay (AID 1346980). Note: nearly all actives have a fitted effect of over 15% in size. Note: potency is the fitted concentration of half-maximal effect. In short, it runs like this: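 Luminescent Caspase-Glo 3/7 read (30min, room temperature) quantified apoptosis induction. Cells were wild-type CHO-K1, treated with compound for 17hr at 37 C and 5% CO2.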
Assay [6] can be described thus: Caspase-3/7 induction in HepG2 cells by small molecules, qHTS cell viability counter screen (AID 1346981). Note: series mostly up to about 92 µM; nearly all actives have a fitted effect of over 30% in size. A digest of the protocol:
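In this quantitative HTS counter screen, compounds delivered in DMSO were left on unmodified HepG2 cells for 16 hr at 37 C. Viability was then determined fluorometrically with CellTiter-Fluor, in parallel with caspase-3/7 induction in the same wells.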

Assay [7] concerns the target Nuclear receptor subfamily 1 group I member 2 (Rattus norvegicus) (UniProt Q9R1A7). Briefly: Rat pregnane X receptor (rPXR) activation by small molecules, qHTS assay (AID 1346983). Note: nearly all actives have a fitted effect of over 20% in size. The note with it: rPXR luciferase reporter cells, One-Glo luminescence, 24 h; max activation: stronger effect = higher value. A digest of the protocol: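 Luminescent readout (One-Glo luciferase, 30 min room temperature) followed 24 hr compound treatment at 37 C of rPXR cells plated 2,000 per well and preincubated 5hr; qHTS format with compounds delivered in DMSO.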

Assay [8] addresses Nuclear receptor subfamily 1 group I member 2 (Homo sapiens) (UniProt O75469). Briefly: Human pregnane X receptor (PXR) small molecule agonists, qHTS assay (AID 1346982). Note: nearly all actives have a fitted effect of over 35% in size. Note: potency is the fitted concentration of half-maximal effect. In short, it runs like this:
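Reporter HepG2 cells expressing PXR-Luc are cultured in charcoal-stripped FBS (5%), treated with compounds for 24 hr at 37 C, and assayed by ONE-Glo luminescence after 30 min at room temperature.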

Assay [9] concerns the target Cytochrome P450 2D6 (Homo sapiens) (UniProt P10635). Kind of assay: Cytochrome P450 Family 2 Subfamily D Member 6 (CYP2D6) small molecule antagonists: luciferase reporter qHTS assay (AID 1671196). Note: nearly all actives have a fitted effect of over 50% in size. Note: potency is the fitted concentration of half-maximal effect. A digest of the protocol:
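Test chemicals meet CYP2D6 plus proluciferin substrate (10 min, RT); NADPH regenerating solution then drives turnover for 1 h. Detection reagent halts the reaction; luminescence measured after 20 min.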
Background: In a reporter assay the amount or activity of a reporter protein is the signal.

In assay [10] the target is Cytochrome P450 2C19 (Homo sapiens) (UniProt P33261). Briefly: Cytochrome P450 Family 2 Subfamily C Member 19 (CYP2C19) small molecule antagonists: luciferase reporter qHTS assay (AID 1671197). Note: nearly all actives have a fitted effect of over 65% in size. Note: potency is the fitted concentration of half-maximal effect. In short, it runs like this:
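Compounds were tested on CYP2C19 activity via proluciferin conversion to luciferin. The 37C, 1 h reaction followed NADPH addition; detection reagent stopped it.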

Assay [11] concerns the target Voltage-gated inwardly rectifying potassium channel KCNH2 (Homo sapiens) (UniProt Q12809). Kind of assay: Human Ether-a-go-go-Related Gene (hERG) channel small molecule antagonists: fluorescence cell-based qHTS assay (AID 1671200).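 Note: hERG-expressing U2OS cells given a thallium stimulus after FluxOR II dye loading; series mostly up to about 77 µM; nearly all actives have a fitted effect of over 50% in size.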 A digest of the protocol:
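Channel function was assessed by thallium flux. Cells seeded the previous day and kept at 37 C took up FluxOR II dye over 1 h in the dark at room temperature, then sat another 10 min before stimulation.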
For orientation: The hERG channel carries a current that helps repolarise heart muscle cells.

The target in assay [12] is Cytochrome P450 3A4 (Homo sapiens) (UniProt P08684). Kind of assay: Cytochrome P450 Family 3 Subfamily A Member 4 (CYP3A4) small molecule antagonists: luciferase reporter qHTS assay (AID 1671201). Note: nearly all actives have a fitted effect of over 50% in size. Note: potency is the fitted concentration of half-maximal effect. A digest of the protocol:
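Compounds in DMSO were pin-transferred onto CYP3A4 enzyme-substrate mix and held 10 min at room temperature. NADPH regenerating solution started the reaction for 1 h; luciferin detection reagent stopped it, and luminescence was read after 20 min.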

In assay [13] the target is Cytochrome P450 2C9 (Homo sapiens) (UniProt P11712). Kind of assay: Cytochrome P450 Family 2 Subfamily C Member 9 (CYP2C9) small molecule antagonists: luciferase reporter qHTS assay (AID 1671198). Note: nearly all actives have a fitted effect of over 50% in size. Note: potency is the fitted concentration of half-maximal effect. In short, it runs like this:
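Enzyme-substrate mix preincubated with compound 10 min at room temperature; reaction started with NADPH regeneration solution, 1 h 37C. Luminescent luciferin product read after 20 min detection reagent.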

Assay [14] addresses Cytochrome P450 1A2 (Homo sapiens) (UniProt P05177). Kind of assay: Cytochrome P450 Family 1 Subfamily A Member 2 (CYP1A2) small molecule antagonists: luciferase reporter qHTS assay (AID 1671199). Note: nearly all actives have a fitted effect of over 50% in size. Note: potency is the fitted concentration of half-maximal effect. A digest of the protocol:
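Steps: enzyme-substrate mix dispensed; test compounds and furafylline control pinned in; 10 min room temperature; NADPH regeneration solution added, 1 h; reaction stopped with luciferin detection reagent; luminescence read after 20 min.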

Assay [15] deals with Nuclear receptor subfamily 1 group I member 2 (Homo sapiens) (UniProt O75469). Briefly: Human pregnane X receptor (PXR) activation by small molecules, qHTS assay (AID 1346985). Note: nearly all actives have a fitted effect of over 40% in size. In short, it runs like this:
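DPX-2 cells (HepG2 co-transfected with a PXR response element and a CYP3A4-promoter luciferase construct) were seeded at 2,000 per well, rested 5 hr at 37C, then exposed to DMSO-dissolved compounds for 24 hr. Activation was read as luciferase luminescence.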

“And” between values parts separate entries of the source, which are not always exact repeats. Identical values can stand only once. Records with an inconclusive call do not appear. More than one record can exist for a structure, and the calls need not agree. The source made the active and inactive calls. Unless noted, calls come from the whole dose curve; as a rule, active = well fitted curve in the direction sought with a large enough effect in the repeat runs; inconclusive = weak or mixed curves; inactive = no such curve, though single readings can be large; an effect the other way counts as inactive or inconclusive.
% is set by controls: 0 for no effect and ±100 for the full control effect.

Chain of Cytochrome P450 3A4 (Homo sapiens) (P08684 whole entry, looked up): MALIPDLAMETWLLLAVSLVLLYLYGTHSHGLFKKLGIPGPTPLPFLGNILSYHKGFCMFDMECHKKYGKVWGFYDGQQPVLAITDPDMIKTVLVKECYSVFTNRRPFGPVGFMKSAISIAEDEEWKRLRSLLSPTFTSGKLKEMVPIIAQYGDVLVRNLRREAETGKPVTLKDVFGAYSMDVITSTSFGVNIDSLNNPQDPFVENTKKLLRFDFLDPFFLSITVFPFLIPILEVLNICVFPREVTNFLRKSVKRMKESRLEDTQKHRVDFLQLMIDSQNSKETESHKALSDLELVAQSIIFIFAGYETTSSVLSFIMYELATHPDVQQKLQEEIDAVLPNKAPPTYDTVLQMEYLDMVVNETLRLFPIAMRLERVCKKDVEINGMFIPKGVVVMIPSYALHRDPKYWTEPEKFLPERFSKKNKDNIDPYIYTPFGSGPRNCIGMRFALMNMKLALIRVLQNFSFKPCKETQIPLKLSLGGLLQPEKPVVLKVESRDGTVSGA
Chain of Cytochrome P450 2D6 (Homo sapiens) (P10635 whole entry, looked up): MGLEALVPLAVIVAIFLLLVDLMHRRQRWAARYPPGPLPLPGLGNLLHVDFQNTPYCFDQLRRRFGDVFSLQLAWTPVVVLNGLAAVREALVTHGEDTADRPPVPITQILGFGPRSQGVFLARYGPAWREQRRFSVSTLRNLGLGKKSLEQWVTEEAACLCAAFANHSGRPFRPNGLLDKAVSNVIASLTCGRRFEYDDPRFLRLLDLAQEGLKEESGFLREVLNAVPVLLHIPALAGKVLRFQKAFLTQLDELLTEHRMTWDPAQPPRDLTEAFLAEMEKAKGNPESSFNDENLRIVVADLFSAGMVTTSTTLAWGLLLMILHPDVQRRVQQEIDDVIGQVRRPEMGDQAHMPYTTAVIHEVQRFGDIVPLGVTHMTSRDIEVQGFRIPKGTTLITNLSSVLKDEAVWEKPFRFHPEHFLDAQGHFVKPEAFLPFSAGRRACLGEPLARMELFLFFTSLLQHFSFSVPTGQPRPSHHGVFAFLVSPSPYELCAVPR
Chain of Cytochrome P450 2C19 (Homo sapiens) (P33261 whole entry, looked up): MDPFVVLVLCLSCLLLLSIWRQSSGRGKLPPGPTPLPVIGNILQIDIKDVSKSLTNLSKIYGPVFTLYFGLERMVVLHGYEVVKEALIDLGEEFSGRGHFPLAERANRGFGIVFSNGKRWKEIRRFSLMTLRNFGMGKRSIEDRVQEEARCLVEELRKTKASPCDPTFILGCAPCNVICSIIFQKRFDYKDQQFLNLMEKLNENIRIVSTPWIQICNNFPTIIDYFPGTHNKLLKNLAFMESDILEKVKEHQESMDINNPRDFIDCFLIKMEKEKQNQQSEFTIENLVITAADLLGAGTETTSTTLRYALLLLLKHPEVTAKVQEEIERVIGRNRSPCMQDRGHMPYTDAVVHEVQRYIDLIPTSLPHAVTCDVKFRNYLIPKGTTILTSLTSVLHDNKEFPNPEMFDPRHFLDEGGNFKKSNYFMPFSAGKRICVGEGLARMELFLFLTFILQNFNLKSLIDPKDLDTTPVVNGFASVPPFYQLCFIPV
Chain of Cytochrome P450 2C9 (Homo sapiens) (P11712 whole entry, looked up): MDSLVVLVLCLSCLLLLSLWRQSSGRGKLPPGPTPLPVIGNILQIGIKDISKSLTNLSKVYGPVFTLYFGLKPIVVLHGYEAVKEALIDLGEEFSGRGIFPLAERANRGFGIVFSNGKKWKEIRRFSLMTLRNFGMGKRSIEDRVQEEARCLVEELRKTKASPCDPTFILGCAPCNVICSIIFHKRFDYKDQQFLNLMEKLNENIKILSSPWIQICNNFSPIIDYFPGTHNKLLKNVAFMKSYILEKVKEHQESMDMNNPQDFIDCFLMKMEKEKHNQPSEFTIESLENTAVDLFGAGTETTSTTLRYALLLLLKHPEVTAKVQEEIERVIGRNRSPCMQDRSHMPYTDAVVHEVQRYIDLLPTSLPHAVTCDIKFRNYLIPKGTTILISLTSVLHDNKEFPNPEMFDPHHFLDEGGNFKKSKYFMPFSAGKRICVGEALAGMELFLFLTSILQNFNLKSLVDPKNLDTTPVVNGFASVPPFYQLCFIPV
Chain of Voltage-gated inwardly rectifying potassium channel KCNH2 (Homo sapiens) (Q12809 whole entry, looked up): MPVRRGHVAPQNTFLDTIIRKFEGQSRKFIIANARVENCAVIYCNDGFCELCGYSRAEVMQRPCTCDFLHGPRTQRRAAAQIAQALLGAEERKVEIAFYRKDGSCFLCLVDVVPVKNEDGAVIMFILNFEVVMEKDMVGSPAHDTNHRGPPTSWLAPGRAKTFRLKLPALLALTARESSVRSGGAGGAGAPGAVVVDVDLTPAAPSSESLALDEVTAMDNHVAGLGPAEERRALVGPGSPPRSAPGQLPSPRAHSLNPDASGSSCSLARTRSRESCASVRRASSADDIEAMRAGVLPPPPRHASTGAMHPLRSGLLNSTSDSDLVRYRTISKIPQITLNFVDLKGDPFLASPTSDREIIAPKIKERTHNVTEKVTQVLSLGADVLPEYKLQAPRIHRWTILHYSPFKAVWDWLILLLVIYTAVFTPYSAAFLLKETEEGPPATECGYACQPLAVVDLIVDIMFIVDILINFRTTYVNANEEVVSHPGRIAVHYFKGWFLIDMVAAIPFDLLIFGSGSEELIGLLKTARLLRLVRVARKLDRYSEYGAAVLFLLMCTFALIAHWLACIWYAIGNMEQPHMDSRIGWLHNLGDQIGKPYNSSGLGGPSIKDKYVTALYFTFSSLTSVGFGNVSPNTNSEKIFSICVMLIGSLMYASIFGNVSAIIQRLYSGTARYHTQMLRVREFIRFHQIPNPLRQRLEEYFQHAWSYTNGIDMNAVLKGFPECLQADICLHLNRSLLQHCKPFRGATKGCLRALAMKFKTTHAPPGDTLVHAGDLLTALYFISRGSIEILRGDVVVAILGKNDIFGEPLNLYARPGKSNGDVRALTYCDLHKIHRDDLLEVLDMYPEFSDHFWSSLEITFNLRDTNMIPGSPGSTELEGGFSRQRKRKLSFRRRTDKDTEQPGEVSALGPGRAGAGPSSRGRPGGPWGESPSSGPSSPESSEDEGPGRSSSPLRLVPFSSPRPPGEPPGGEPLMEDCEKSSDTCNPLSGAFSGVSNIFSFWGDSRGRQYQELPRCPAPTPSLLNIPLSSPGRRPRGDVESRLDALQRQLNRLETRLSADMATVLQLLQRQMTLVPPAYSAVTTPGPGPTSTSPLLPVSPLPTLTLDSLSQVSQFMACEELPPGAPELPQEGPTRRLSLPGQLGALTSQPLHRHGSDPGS
Chain of Nuclear receptor subfamily 1 group I member 2 (Homo sapiens) (O75469 whole entry, looked up): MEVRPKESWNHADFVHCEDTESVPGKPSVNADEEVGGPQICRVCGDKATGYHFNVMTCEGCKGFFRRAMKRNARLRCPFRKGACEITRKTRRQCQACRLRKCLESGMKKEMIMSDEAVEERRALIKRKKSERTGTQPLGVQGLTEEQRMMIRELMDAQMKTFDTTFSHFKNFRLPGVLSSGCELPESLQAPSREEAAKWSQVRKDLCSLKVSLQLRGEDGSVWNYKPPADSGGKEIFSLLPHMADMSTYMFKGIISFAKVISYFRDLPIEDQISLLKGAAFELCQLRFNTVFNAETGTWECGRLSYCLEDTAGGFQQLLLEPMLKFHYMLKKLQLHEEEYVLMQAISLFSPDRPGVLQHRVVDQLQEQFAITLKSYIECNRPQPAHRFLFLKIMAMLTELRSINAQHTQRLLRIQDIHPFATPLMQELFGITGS
Chain of Cytochrome P450 1A2 (Homo sapiens) (P05177 whole entry, looked up): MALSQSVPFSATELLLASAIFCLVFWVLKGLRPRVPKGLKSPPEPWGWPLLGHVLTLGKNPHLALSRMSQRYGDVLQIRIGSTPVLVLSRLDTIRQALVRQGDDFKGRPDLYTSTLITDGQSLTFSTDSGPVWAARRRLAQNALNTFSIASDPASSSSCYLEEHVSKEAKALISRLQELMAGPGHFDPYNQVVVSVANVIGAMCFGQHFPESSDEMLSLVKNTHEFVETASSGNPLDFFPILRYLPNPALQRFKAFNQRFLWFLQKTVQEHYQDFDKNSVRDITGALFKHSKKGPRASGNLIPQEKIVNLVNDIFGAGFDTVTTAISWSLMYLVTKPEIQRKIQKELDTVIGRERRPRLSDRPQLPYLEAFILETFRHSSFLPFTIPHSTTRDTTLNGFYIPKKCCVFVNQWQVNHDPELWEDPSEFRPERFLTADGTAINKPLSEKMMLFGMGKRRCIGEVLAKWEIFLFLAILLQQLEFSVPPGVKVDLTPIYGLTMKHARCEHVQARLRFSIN
Chain of Thyrotropin-releasing hormone receptor (Homo sapiens) (P34981 whole entry, looked up): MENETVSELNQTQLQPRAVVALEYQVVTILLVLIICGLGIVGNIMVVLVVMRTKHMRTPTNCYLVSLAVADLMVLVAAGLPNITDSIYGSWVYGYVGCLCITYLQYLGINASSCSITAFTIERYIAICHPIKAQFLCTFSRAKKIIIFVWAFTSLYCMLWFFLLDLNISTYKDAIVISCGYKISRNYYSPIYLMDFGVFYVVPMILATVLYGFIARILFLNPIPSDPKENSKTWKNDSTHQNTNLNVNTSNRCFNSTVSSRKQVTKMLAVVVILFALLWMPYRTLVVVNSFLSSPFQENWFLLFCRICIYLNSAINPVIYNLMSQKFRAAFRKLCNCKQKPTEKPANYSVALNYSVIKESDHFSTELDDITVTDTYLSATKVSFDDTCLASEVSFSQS
Chain of Nuclear receptor subfamily 1 group I member 2 (Rattus norvegicus) (Q9R1A7 whole entry, looked up): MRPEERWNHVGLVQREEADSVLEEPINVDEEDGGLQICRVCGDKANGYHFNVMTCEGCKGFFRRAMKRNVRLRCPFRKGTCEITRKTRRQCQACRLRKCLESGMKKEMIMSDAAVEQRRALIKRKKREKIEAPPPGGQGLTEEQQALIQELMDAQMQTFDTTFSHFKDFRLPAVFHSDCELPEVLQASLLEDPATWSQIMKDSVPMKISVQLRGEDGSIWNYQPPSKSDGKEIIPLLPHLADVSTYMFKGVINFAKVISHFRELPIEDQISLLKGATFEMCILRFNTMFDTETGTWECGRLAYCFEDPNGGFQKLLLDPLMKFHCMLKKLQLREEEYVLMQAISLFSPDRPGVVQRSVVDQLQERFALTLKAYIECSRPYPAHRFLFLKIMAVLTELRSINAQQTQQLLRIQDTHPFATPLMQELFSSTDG

For `NC(=O)NNc1ccccc1`, the Potency entry in assay [1], in [2], in [3], in assay [4], in [5] and in [6] was “inactive” in each case. For the same compound, the max activation in assay [7] is -0.925% (inactive) and 0.997% (inactive).
In the case of `CC1(C)CC(N=C=O)CC(C)(CN=C=O)C1` (configuration not stated), the Potency entry in assay [1], in assay [2], in assay [3], in [4], in assay [5] and in [6] was “inactive” throughout. For the same compound, the Potency entry in [8] and in assay [11] was “inactive” throughout. Moreover, the Potency in assay [9] was 25.5 µM (active) and 39.9 µM (active); in [10], 18.1 µM (active) and inactive; in assay [12], 4.05 µM (active) and 2 µM (active).
Take `O=C(O)c1cc(-c2ccccc2)nc2ccccc12`: the Potency result in assay [1], in assay [2], in assay [3], in assay [4], in assay [5] and in assay [6] was “inactive” in each case. In addition, the Potency entry in [8], in assay [11] and in assay [12] was “inactive” throughout. The Potency in assay [10] is 50.9 µM (active) and inactive; in [13], 43.9 µM (active).
For `CC1=C(/C=C/C(C)=C/C=C/C(C)=C/CO)C(C)(C)CCC1`, the Potency result in [1], in [2], in assay [3], in assay [5] and in assay [6] was “inactive” in each case. Also, the Potency in [4] is 69.4 µM (active); in assay [8], 55.1 µM (active) and 32.3 µM (active); in assay [10], 50.9 µM (active) and 37.5 µM (active); in [13] it was 64.1 µM (active) and 37.5 µM (active); in assay [14], 20.3 µM (active); in assay [12] it was 18.1 µM (active) and 11.9 µM (active).
Regarding `CCCCCCCCCCCCOCC1CO1` (configuration not stated), the Potency entry in assay [1], in assay [3], in assay [4], in assay [5], in assay [6] and in assay [8] was “inactive” in each case. Besides, the Potency result in [9], in assay [13], in assay [11] and in assay [12] was “inactive” each time. The Potency in [10] is 60.4 µM (active).
In the case of `OCCOCCOCCOCCO`, the Potency result in assay [1], in assay [3], in assay [4], in assay [5], in [6] and in assay [8] was “inactive” each time. In addition, the Potency entry in [9], in assay [13], in assay [11] and in assay [12] was “inactive” each time. Besides, in assay [10], the Potency is 40.8 µM (active) and inactive.
In the case of `CCOC(=O)C1OC1c1ccccc1` (configuration not stated), the Potency entry in [1], in [2], in assay [3], in assay [4], in assay [5] and in assay [6] was “inactive” each time. The Potency entry in [8], in [9], in [11] and in assay [12] was “inactive” throughout. The Potency in assay [10] was 36.3 µM (active).
In the case of `ClC1=C(Cl)C(Cl)(Cl)C(Cl)=C1Cl`, the Potency entry in [1], in [2], in assay [3], in assay [4], in assay [6] and in [8] was “inactive” each time. The Potency entry in assay [9], in assay [10], in assay [14], in [11] and in assay [12] was “inactive” each time. Also, in [5], the Potency result is “inactive and 68.6 µM (active)”.
As to `CC1(C)O[C@@H]2C[C@H]3[C@@H]4C[C@H](F)C5=CC(=O)CC[C@]5(C)[C@H]4[C@@H](O)C[C@]3(C)[C@]2(C(=O)CO)O1`, the Potency result in assay [1], in assay [3], in [4], in assay [5], in assay [6] and in assay [9] was “inactive” each time. For the same compound, the Potency result in assay [10], in [13], in assay [14] and in assay [11] was “inactive” throughout. Also, the Potency in assay [8] is 11.9 µM (active). Moreover, the call in [15] was inactive.

The values above are taken from PubChem BioAssay (Tox21).
